For 92 compounds, largest response in the series, negative = inhibition and Potency results are on record in PubChem BioAssay AID1490 (National Center for Advancing Translational Sciences (NCATS), 2009).

Where “and” joins values, the source holds several entries; their conditions need not be identical. Identical values can stand only once. Hit rate of the full screen: of about 310,000 compounds, about 11,000 (3.5%) were called active. Not shown: some 4% with an inconclusive outcome. Calls come from the whole dose curve; as a rule, active = well fitted inhibition curve with a large enough effect; inconclusive = small, poorly fitted or top-dose-only effect, or another doubt; inactive = no such curve, though single readings can be large or run the other way. This excerpt belongs to a sample that is enriched for actives.
Potency is the fitted concentration of half-maximal effect.

For this assay, the target named is 4'-phosphopantetheinyl transferase ffp (Bacillus subtilis) (UniProt Q9F4F7). As to the kind of experiment: qHTS Assay for Inhibitors of Bacillus subtilis Sfp phosphopantetheinyl transferase (PPTase).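 For largest response in the series, negative = inhibition: 0% = enzyme reaction without inhibitor and -100% = no enzyme wells.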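 Note: the enzyme is Sfp with the accession as filed and its product quenches rhodamine fluorescence.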 Particulars: Biochemical Sfp PPTase activity. Summed up: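 Compounds were incubated with enzyme (final 15 nM) for 15 min at room temperature before substrate addition started the reaction. Fluorescence at 525 nm excitation, 598 nm emission was recorded immediately and after 30 minutes.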
A general note: qHTS replaces the single test concentration by a dilution series.
In the case of `OC(COc1ccc2ccccc2c1)CN1CCOCC1` (configuration not stated), the largest response in the series, negative = inhibition is 11.8% (inactive).
As for `CCOC(=O)c1ccc(-c2ccc(C(=O)Nc3cccnc3)o2)cc1`, the Potency was 44.7 µM (active).
For `O=C(Nc1cccc(-c2cccc(Cl)c2)c1)C1CCN(C2CCC2)CC1`, the largest response in the series, negative = inhibition is -24.2% (inactive).
On to `Cc1ccc(C)c(NC(=O)CCC(=O)NNC(=O)c2cccs2)c1`, for which the largest response in the series, negative = inhibition is 3.73% (inactive).
With `OCCNc1nc(Nc2ccc(Cl)c(Cl)c2)nc2ccccc12`, the Potency is 79.4 µM (active).
`COc1ccc(/C=C/c2c(-c3cccc(C)c3)oc3ccc(-c4ccc5c(c4)OCO5)cc23)cc1`: the largest response in the series, negative = inhibition was 1.24% (inactive).
On the same count and under the same terms, next, `C=C(Cl)COC(=O)C1C2C=CC(C2)C1C(=O)O` (configuration not stated): -7.02% (inactive).
As for `c1csc(-c2cn3c(n2)SCC3)c1`, the Potency is 79.4 µM (active).
As for `COc1ccc(N2C(=O)C(Cc3ccccc3)NC2=S)cc1` (configuration not stated), the largest response in the series, negative = inhibition was 6.01% (inactive).
For `COc1ccccc1-c1nnc(NC(=O)c2cccc(N3C(=O)CCC3=O)c2)o1`, the largest response in the series, negative = inhibition is 2.11% (inactive).
Consider `CCOC(=O)C1CCN(S(=O)(=O)c2c(C)noc2C)CC1`, for which the largest response in the series, negative = inhibition is 0.623% (inactive).
Regarding `O=C1CSC(=S)N1/N=C/c1ccc(O)c([N+](=O)[O-])c1`, the Potency was 39.8 µM (active).
For `O=C1C=C(c2ccc(Cl)cc2)C(=O)N1Nc1ccccc1`, the Potency is 10 µM (active).
Turning to `Cc1oc2cc3oc(=O)ccc3cc2c1C`, the largest response in the series, negative = inhibition was 6.39% (inactive).
As for `O=C(N/N=C/c1cc(Cl)cc([N+](=O)[O-])c1O)C(O)(c1ccccc1)c1ccccc1`, the largest response in the series, negative = inhibition is -0.479% (inactive).
For `O=C(Nc1ccc(NC(=O)c2cccs2)cc1)c1ccc2ccccc2c1`, the largest response in the series, negative = inhibition is -1.36% (inactive).
As to `COc1ccc(-c2oc3ncn(Cc4ccco4)c(=N)c3c2-c2ccc(OC)cc2)cc1`, the Potency was 39.8 µM (active).
Consider `Cc1nc2ccccc2c(=O)n1Cc1ccc([N+](=O)[O-])cc1`, for which the largest response in the series, negative = inhibition was -0.474% (inactive).
`CCOC(=O)Cn1c(=O)n(Cc2ccc(OC)cc2)c(=O)c2cccnc21`: the largest response in the series, negative = inhibition was 13% (inactive).
On to `CCOC(=O)C1(Cc2ccccc2C)CCCN(S(C)(=O)=O)C1` (configuration not stated), for which the largest response in the series, negative = inhibition is -1.45% (inactive).
For `COCCNC(=O)c1ccc2c(c1)ncn2-c1ccc(C)c(Cl)c1`, the largest response in the series, negative = inhibition is 6.27% (inactive).
Turning to `CCCC[C@]12Cc3cc(OC)c(OC)cc3C(O1)C1=C(CC3(CCCCC3)OC1=O)O2`, the largest response in the series, negative = inhibition is -4.17% (inactive).
For `CCC1=Nc2cc(C(=O)NCCN3CCCC3)ccc2Sc2ccc(C)cc21`, the largest response in the series, negative = inhibition was -8.33% (inactive).
Take `O=C1NC(=O)C(c2ccc(Cl)cc2)N1` (configuration not stated): the largest response in the series, negative = inhibition is -0.697% (inactive).
Turning to `CCOc1ccc(CCNC(=O)Nc2ccccc2)cc1OCC`, the largest response in the series, negative = inhibition is 11.9% (inactive).
With `N#Cc1c(-c2ccccc2)cc(-c2ccccc2)nc1SCC(=O)O`, the Potency was 35.5 µM (active).
In the case of `COc1cccc(C2CC(c3cccs3)=NN2C(=O)CSC2=NCCS2)c1OC` (configuration not stated), the largest response in the series, negative = inhibition is -16% (inactive).
Consider `CCOc1cc(C(=S)N2CCOCC2)ccc1OS(=O)(=O)c1ccc(Br)cc1`, for which the largest response in the series, negative = inhibition is 22.9% (inactive).
Still for that read-out and setting: next, `Cc1ccccc1-c1nnc(SCC(=O)NCc2ccc3c(c2)OCO3)n1C`: 4.47% (inactive); `CC(C)C[C@@H](COc1ccccc1)N1CCN(CC(C)C)CCC1=O`: 3.76% (inactive).
For the compound `CCc1ccc2[nH]c(=O)c(Cc3ccccc3)c(O)c2c1`, the largest response in the series, negative = inhibition was 0.106% (inactive).
Turning to `Nc1scc[n+]1Cc1cccc2cccnc12`, the largest response in the series, negative = inhibition was 17.3% (inactive).
For `N[C@@H](Cc1ccccc1)C(=O)N1CCC(C(=O)NCC(=O)Nc2ccc(F)cc2)CC1`, the largest response in the series, negative = inhibition is -3.37% (inactive).
On to `Cc1c(CC(=O)NCC(=O)NCC(=O)O)c(=O)oc2cc3oc4c(c3cc12)CCCC4`, for which the largest response in the series, negative = inhibition was -20.1% (inactive).
On the same count and under the same terms, under `COc1cc(OC)cc(-c2nc3nc(C)c(CCC(=O)NCc4ccco4)c(C)n3n2)c1` stands 8.97% (inactive).
Turning to `O=C(NCc1ccc(Cl)cc1)C1CCN(S(=O)(=O)c2cccs2)CC1`, the largest response in the series, negative = inhibition is 2.39% (inactive).
Regarding `O=S(=O)(NCCNS(=O)(=O)c1ccccc1)c1ccccc1`, the largest response in the series, negative = inhibition is 14.7% (inactive).
In the case of `CC(CCc1ccccc1)NC(=O)COC(=O)c1ccc(F)cc1` (configuration not stated), the largest response in the series, negative = inhibition is -4.51% (inactive).
As for `Cn1c(=O)c2c(SCC(=O)NCC3CCCO3)nc(CC(C)(C)C)nc2n(C)c1=O` (configuration not stated), the largest response in the series, negative = inhibition was -16% (inactive).
On the same count and under the same terms, next, `CC(C)NS(=O)(=O)c1ccc(OCC(=O)NC2CCCCCC2)cc1`: 6.32% (inactive); `CCN(CC)CCN(C(=O)c1ccc(S(=O)(=O)N2CCOCC2)cc1)c1nc2cc3c(cc2s1)OCCO3`: 7.56% (inactive).
For the compound `O=C(Nc1cn(-c2ccccc2)nc1-c1ccccc1)c1ccccc1`, the largest response in the series, negative = inhibition is -4.06% (inactive).
Regarding `CC(C)(COC(=O)Nc1ccccc1)COC(=O)Nc1ccccc1`, the largest response in the series, negative = inhibition is 5.47% (inactive).
For `C/C(CC1CC(C)(C)OC1=O)=N/Nc1nc(-c2ccccc2)cs1` (configuration not stated), the Potency is 50.1 µM (active).
Take `Cc1ccc(C(=O)NCCNC(=O)c2ccccc2)cc1`: the largest response in the series, negative = inhibition is 10.8% (inactive).
`COc1ccc(C(=O)Nc2c(N)nc(SCC(=O)Nc3ccc(C(C)=O)cc3)[nH]c2=O)cc1`: the largest response in the series, negative = inhibition is -14.5% (inactive).
On the same count and under the same terms, under `NC(=O)CC(NC(=O)Cc1ccc(Br)cc1)c1ccc(NC2CC3CCC2C3)c([N+](=O)[O-])c1` (configuration not stated) stands 15.4% (inactive); under `Cc1ccc(S(=O)(=O)NCC(=O)N2CCOCCOCCOCCOCC2)cc1`, 7.3% (inactive).
In the case of `COc1ccc(CNC(=O)CSc2n[nH]c(N)n2)cc1OC`, the largest response in the series, negative = inhibition was 2.91% (inactive).
Take `Brc1ccc(-c2csc(N/N=C/c3ccc4c(c3)OCO4)n2)cc1`: the Potency is 2.82 µM (active).
For the compound `O=C(N/N=C/c1c[nH]c2ccccc12)c1ccccc1O`, the largest response in the series, negative = inhibition was 16.9% (inactive).
Turning to `C=CCOC(=O)NC(c1ccc(F)c(F)c1)C(C(=O)COC)C(=O)OC` (configuration not stated), the largest response in the series, negative = inhibition is -7.09% (inactive) and 12.8% (inactive).
Still for that read-out and setting: next, `CC(=O)Nc1ccc(/C=N/NC(=O)c2cccs2)cc1`: 9.99% (inactive); `CCN1CCN(C(=O)C2CCN(S(=O)(=O)c3cc(Cl)ccc3Cl)CC2)CC1`: 7.6% (inactive); `CC(=O)Nc1ccc(S(=O)(=O)N2CCC(C(=O)N[C@@H](Cc3ccccc3)C(=O)O)CC2)cc1`: 27.7% (inactive).
Take `Cc1ccc2cccc(OCCCOc3ccccc3CO)c2n1`: the largest response in the series, negative = inhibition is 13.6% (inactive).
`CCC1Sc2ccc(S(=O)(=O)CCC(=O)NCc3cccs3)cc2NC1=O` (configuration not stated): the largest response in the series, negative = inhibition is 20.6% (inactive).
Same read-out and setting: next, `CCc1c(C)c2ccc(OC3CCCCC3=O)cc2oc1=O` (configuration not stated): -0.0226% (inactive).
As to `Cn1c(=O)[nH]c(=O)c2c1nc(Br)n2CCCCSc1nc2ccccc2o1`, the largest response in the series, negative = inhibition is 3.31% (inactive).
Same read-out and setting: next, `COc1ccc(C(C)NC(=O)C23CC4CC(CC(C4)C2)C3)cc1` (configuration not stated): 5.95% (inactive).
Regarding `c1ccc(-c2cc(-c3ccccc3)[nH]n2)cc1`, the largest response in the series, negative = inhibition is 4.07% (inactive).
As to `CN1CCN(C(=O)C2C3C=CC(C3)C2C(=O)O)CC1` (configuration not stated), the largest response in the series, negative = inhibition is -2.06% (inactive).
`COc1ccccc1Oc1ccc(N2CC(C(=O)OCC(=O)c3ccc(F)cc3)CC2=O)cc1` (configuration not stated): the largest response in the series, negative = inhibition was -1.84% (inactive).
In the case of `CS(=O)(=O)N(Cc1ccc(Cl)cc1)c1ccc(C(=O)NCCSCc2ccco2)cc1`, the largest response in the series, negative = inhibition was 22.6% (inactive).
Turning to `Cc1[nH][nH]c(=O)c1C(c1ccc(-c2ccc(Cl)cc2)o1)c1c(C)[nH][nH]c1=O`, the Potency was 39.8 µM (active).
`CCCOC(=O)Nc1sc2c(c1C(=O)OCC)CCC2`: the Potency was 14.1 µM (active).
The same measure, in the same setting: under `O=C(N/N=C\c1cc(Br)c(Br)o1)C1COc2ccccc2O1` (configuration not stated) stands 39.8 µM (active).
As for `Cc1nc2cnc(N3CCNCC3)nc2n(CCc2ccccc2)c1=O`, the largest response in the series, negative = inhibition is -8.2% (inactive).
Consider `CCC(C)[C@H](NC(=O)N1c2ccccc2NC(=O)[C@@H]1C(C)C)C(=O)N[C@@H](Cc1ccccc1)C(=O)O` (some centres not stated), for which the largest response in the series, negative = inhibition is 13.4% (inactive).
`Cc1csc(NC(=O)CN2CCCCCC2)n1`: the Potency was 79.4 µM (active).
As for `Cc1ccc(CC2CC(=O)N(c3nc(C)cc(C)n3)C2=O)cc1` (configuration not stated), the largest response in the series, negative = inhibition is 0.267% (inactive).
Regarding `CN(C)CCN(Cc1ccccc1)S(=O)(=O)c1csc(C(N)=O)c1`, the largest response in the series, negative = inhibition is 4.81% (inactive).
On the same count and under the same terms, next, `CCN(CC(=O)NC(=O)NCc1ccccc1)Cc1nc2ccccc2c(=O)[nH]1`: -53% (inactive); `O=C(CN1CCCCCC1)Nc1c(Cl)cc(Cl)cc1Cl`: 6.16% (inactive); `O=C(NNC(=S)Nc1ccc(Br)cc1Cl)c1ccco1`: 12.1% (inactive).
Regarding `CCCCNC(=O)CCn1nc(-c2ccc(Cl)cc2)ccc1=O`, the largest response in the series, negative = inhibition was 10.2% (inactive).
On to `Cc1ccc(NC(=S)Nc2ccc(F)cc2)cc1`, for which the largest response in the series, negative = inhibition was 5.93% (inactive).
As to `COc1ccc(C(=O)OCC(=O)Nc2cccc(C(C)=O)c2)cc1OC`, the largest response in the series, negative = inhibition was 11.4% (inactive).
For `CN(C)CCCNC(=O)c1cc(C(=O)Cc2ccc(Cl)cc2)c[nH]1`, the largest response in the series, negative = inhibition was 3.87% (inactive).
The same measure, in the same setting: next, `O=C(c1cc(COc2cccc(C(F)(F)F)c2)on1)N1CCSCC1`: -6.37% (inactive); `COc1ccc(-c2cc(=O)oc3cc(OC(C)C(=O)NCC4CCC(C(=O)O)CC4)ccc23)cc1` (configuration not stated): 18.5% (inactive).
As for `Cc1cc(C)n(-c2nc(O)cc(=O)[nH]2)n1`, the Potency was 15.8 µM (active).
For `O=C(c1ccc(Br)o1)N1CCN(CCOc2ccccc2)CC1`, the largest response in the series, negative = inhibition is 15.3% (inactive).
As for `COc1ccc(NS(=O)(=O)c2ccc(NC(=S)NC(=O)CC(C)C)cc2)cc1`, the largest response in the series, negative = inhibition was 3.37% (inactive).
The same measure, in the same setting: under `CCOc1ccccc1Nc1ccc2nonc2c1[N+](=O)[O-]` stands 1.09% (inactive).
Consider `COc1ccc(N2CCN(Cc3cc(=O)oc4ccc5ccccc5c34)CC2)cc1`, for which the largest response in the series, negative = inhibition was 4.08% (inactive).
For `O=C(Oc1ccccc1C(=S)N1CCCCC1)c1cc([N+](=O)[O-])cc([N+](=O)[O-])c1`, the Potency is 31.6 µM (active).
In the case of `COc1ccc(CC(=O)N/N=C/c2cc([N+](=O)[O-])cc(Br)c2O)cc1`, the largest response in the series, negative = inhibition was 23.5% (inactive).
Take `O=C(NC(=S)Nc1ccc2oc(=O)ccc2c1)c1ccc(-c2cccc(Cl)c2Cl)o1`: the Potency was 79.4 µM (active).
Consider `CCOC(=O)N1CCN(C(c2cccnc2)c2ccc3cccnc3c2O)CC1` (configuration not stated), for which the Potency is 20 µM (active).
Turning to `O=[N+]([O-])c1ccc(N(CCO)Cc2ccccc2)c([N+](=O)[O-])c1`, the largest response in the series, negative = inhibition is 3.62% (inactive).
`COc1ccc(NC(=O)CSc2ccc(-c3ccco3)nn2)c(OC)c1`: the largest response in the series, negative = inhibition is -27.4% (inactive).
